The structures appear in SMILES notation. About 83,000 compounds went through this panel and 20% of them were active in at least one assay; those are over-represented in the sample as a whole.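 96-well plates, one dose, 48 hours. Percent growth reported; active if below 10.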 Calls of active or inactive are those of the source.

The test system of this assay is NCI-H226 lung. As to the kind of experiment: NCI-60 one-dose screen, 48 h (100 = growth as untreated, 0 = no growth, -100 = all killed). The settings on record: 10 µM unless noted. Here is the method: Growth inhibition of the NCI-H226 human Non-Small Cell Lung tumor cell line is measured as a screen for anti-cancer activity. Cells are grown in 96 well plates and exposed to the test compound for 48 hours. Compounds are tested at a single concentration, which is 10^-5 M for most compounds. The reported endpoint is percent growth (GI% or GIPRCNT), where numbers from 0 - 100% represent growth inhibition, and numbers from -100% - 0 represent cell death. For example, a value of 40 represents 60% growth inhibition. A value of 0 means no net growth occurred over the course of the experiment. A value of -40 indicates 40% of cells at the beginning of the experiment died by the end of the experiment. A value of -100 means all cells are dead at the end of the experiment.
NCI-60 Human Tumor Cell Lines Screen was performed using the standard one-dose NCI protocol, which is described in more detail at https://dtp.cancer.gov/discovery_development/nci-60/default.htm.
Compounds with GIPRCNT values below 10 were considered active. Activity score was based on GIPRCNT using the following formula: […]
Score is 0 for GIPRCNT values of 100 or above, 50 for GIPRCNT values of 0, and 100 for GIPRCNT values of -100.
`O=S(=O)(NCCNc1cc(-c2cn(-c3ccccc3)nc2-c2ccccc2)ccn1)c1cccc2ccccc12`: the growth was 48% (inactive).

Consider `COc1cc2nc(Cl)nc(NCCO)c2cc1OC`, for which the growth was 98.2% (inactive).

For the compound `O=C1Nc2ccc(Br)cc2C1=N/C=c1\[nH]c(=O)/c(=C/c2ccc(Cl)cc2)s1`, the growth was 98.3% (inactive).

As to `CC[C@H](C)[C@@H]1NC(=O)[C@H]([C@@H](C)O)NC(=O)C(Cc2ccccc2)NC(=O)[C@@H]2CCCN2C(=O)C(C(C)C)NC(=O)C(Cc2ccccc2)NC(=O)CNC(=O)[C@@H]2CCCN2C1=O` (stereo not given in full), the growth was 65.8% (inactive).

On to `COc1ccc(/C(=N/O)c2cc(OC)c(OC)c(OC)c2)c(OC)c1N`, for which the growth was 80.7% (inactive).

`C#CCN1C(=O)/C(=c2\sc3n(c2=O)C2C(NN=3)N(CC)C(=O)N2CC)c2ccccc21` (stereo not given): the growth is 98% (inactive).

Turning to `O=C(O)c1ccc(-n2cc(CNc3ccc(C(F)(F)F)cc3)c(-c3ccccc3)n2)cc1`, the growth was 104% (inactive).

`COc1ccc(/C=C/c2cc(N3CCOCC3)c3cc(F)c(F)cc3n2)cc1OC`: the growth was 34.8% (inactive).

With `COc1cccc(/C=C/C(=O)c2sc(Nc3ccc(O)cc3)nc2C)c1`, the growth was 107% (inactive).

With `COc1cc(C(=O)CCCl)ccc1O`, the growth is 88.9% (inactive).

As for `O=S(=O)(NCCNc1cc(-c2cn(-c3ccccc3)nc2-c2ccccc2)ccn1)c1ccc(F)cc1`, the growth is 77.7% (inactive).

Regarding `Cc1sc(N=Nc2ccc(N(C)C)cc2)[n+]([O-])c1C`, the growth is 92.6% (inactive).

In the case of `O=C(OCCCCOC(=O)n1cnc2ccccc21)n1cnc2ccccc21`, the growth is 97.4% (inactive).

In the case of `Clc1ccc(/C=C/c2nc(N3CCOCC3)c3nc(Cl)c(Cl)cc3n2)cc1`, the growth is 106% (inactive).

Take `OCc1c(-c2ccccc2)nc2sccn12`: the growth is 106% (inactive).

For `COc1ccc(C2SCC(=O)N2NC(=O)c2ccc(NC(=O)c3ccccn3)cc2)cc1OC` (stereo not given), the growth is 94.3% (inactive).

As for `CC(=O)Nc1ccc(S(=O)(=O)N2C(=O)CCC2C(=O)Nc2ccccc2)cc1` (stereo not given), the growth is 46.9% (inactive).

As for `COc1cc(-c2n[nH]nc2-c2ccc3c(c2)OCCO3)cc(OC)c1OC`, the growth was 75.7% (inactive).

For the compound `Cc1cccc(-n2c(C)nc3ccc(NC(=O)NCCCl)cc3c2=O)c1`, the growth was 95.3% (inactive).

On to `COc1ccc(/C=C/C(=O)c2ccc(B(O)O)cc2)cc1O`, for which the growth was 92.5% (inactive).

As to `O=C(c1c[nH]c2ccccc12)C(Sc1nc2ccccc2c(=O)[nH]1)c1ccccc1` (stereo not given), the growth was 95.9% (inactive).

For the compound `Cc1ccc(Cn2c(-c3cccs3)nc3ccccc32)cc1`, the growth was 77.3% (inactive).

As to `CCCC1OC(c2ccc(C(C)C)cc2)OCC1CC` (stereo not given), the growth is 100% (inactive).

As to `FC(F)(F)c1cccc(-n2nnc3cnc(Nc4ccc(N5CCCCC5)cc4)nc32)c1`, the growth is 92.4% (inactive).

Take `COc1cc(/C=C/C(=O)c2ccc(NC(=O)CN3CCN(c4cc5c(cc4F)c(=O)c(C(=O)O)cn5C4CC4)CC3)cc2)cc(OC)c1OC`: the growth was -9.81% (active).

For `CN(C)C/C=C/C(=O)Nc1cc2c(Nc3cccc(Cl)c3F)ncnc2cc1OCCOC(F)F`, the growth is 40.3% (inactive).

For `CCN(CC)CCCC(C)N=c1cc(Nc2cc(=NC(C)CCCN(CC)CC)c3cc(OC)ccc3o2)oc2ccc(OC)cc12` (stereo not given), the growth was 2.33% (active).

Regarding `NC(=O)NNC(=O)c1ccccc1`, the growth is 106% (inactive).

In the case of `CCC1CCc2nc3sc(C(=O)Nc4cccc(C)c4)c(N)c3cc2C1` (stereo not given), the growth is 96% (inactive).

As to `COC1=CC(c2ccc[nH]2)=N/C1=C\c1[nH]c(C)c(C(=O)CCC(=O)Oc2ccc3c(c2)CCC2C3CC[C@]3(C)[C@@H](O)CC[C@@H]23)c1C` (stereo not given in full), the growth is 15.5% (inactive).

On to `CCN(CC)CCSc1c2ccc(Cl)cc2nc2ccc(OC)cc12`, for which the growth was 100% (inactive).

As for `CCCCCc1c(C)[nH]c(/C=c2\[nH]/c(=C3/C=c4ccccc4=N3)cc2OC)c1C`, the growth is -16.4% (active).

As to `COc1cccc(-n2cc(-c3nc(Cl)c4ccccc4n3)nn2)c1`, the growth was 111% (inactive).

With `COc1cc2nc(N3CCC[C@@H](NC4=CC(=O)c5ccccc5C4=O)C3)nc(N)c2cc1OC`, the growth was 113% (inactive).

For the compound `COc1cc(C2C=C(C)N=C3SC=CN32)cc(OC)c1OC` (stereo not given), the growth was 103% (inactive).

`CCCCCCCCCCC/C=C\C[C@H](O)C/C=C1/C(=O)C=C[C@@H]1C/C=C\CCCC(=O)OC`: the growth was -45.9% (active).

On to `COc1ccc(C2CC(=O)Nc3c2c(C)nn3-c2nc3ccccc3[nH]2)cc1OC` (stereo not given), for which the growth is 58.7% (inactive).

Consider `COc1ccc(C(=O)c2cc(OC)c(OC)c(OC)c2)cc1/C=C/C(=O)c1ccc(OC)c(OC)c1`, for which the growth was 55.6% (inactive).

For the compound `O=C(CN1CCOCC1)Nc1ccc(-c2nc3ccccc3s2)cc1`, the growth was 95% (inactive).

Consider `Nc1c(C(=O)Nc2cccc(C(F)(F)F)c2)sc2nc3c(cc12)CCCCCC3`, for which the growth is 5.69% (active).

The values above are taken from PubChem BioAssay (NCI).
